This note sets out measurements from article PMC7862700, “An all-to-all approach to the identification of sequence-specific readers for epigenetic DNA modifications on cytosine”.

Common to all, as to assay: DAPPL (digital affinity profiling via proximity ligation, sequencing); 10 mM Tris-HCl pH 7.5, 50 mM NaCl, 1 mM DTT, 4% glycerol, room temperature, 30 min; GST-TFs on glutathione beads, 16-mer random dsDNA library, 0.1% formaldehyde crosslink after washing; high values mean tight binding
Common to all, as to conditions: protein: recombinant; tags: N-terminal GST; dsDNA, one strand shown

One assay has as its target T1, FLI1 (Homo sapiens, UniProt Q01543 1-452).
T1 sequence: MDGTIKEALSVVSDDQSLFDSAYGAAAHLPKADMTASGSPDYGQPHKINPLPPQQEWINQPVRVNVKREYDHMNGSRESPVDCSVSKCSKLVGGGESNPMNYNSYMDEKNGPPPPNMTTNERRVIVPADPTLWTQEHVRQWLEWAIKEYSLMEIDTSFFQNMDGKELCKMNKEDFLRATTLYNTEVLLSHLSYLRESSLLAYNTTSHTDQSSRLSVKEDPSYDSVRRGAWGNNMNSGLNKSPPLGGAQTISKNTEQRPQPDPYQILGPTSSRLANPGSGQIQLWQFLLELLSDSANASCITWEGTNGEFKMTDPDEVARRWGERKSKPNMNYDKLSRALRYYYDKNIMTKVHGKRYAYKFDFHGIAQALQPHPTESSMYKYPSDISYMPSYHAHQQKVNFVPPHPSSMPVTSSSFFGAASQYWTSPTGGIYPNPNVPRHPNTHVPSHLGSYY
In short, it runs like this: (§1)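 Binding signal is given per hexamer as its read frequency for a factor divided by its frequency in the tag-only sample. GST-fused human transcription factors were expressed in yeast, captured on glutathione beads, barcoded with DNA and pooled with that sample, then incubated with 200 nmole of a 16-mer random double-stranded DNA library in Tris/NaCl/DTT/glycerol buffer for 30 min at room temperature. The pools were then washed, crosslinked, proximity-ligated, amplified by PCR and sequenced on an Illumina NextSeq500.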

A further assay has as its target T2, ELK1 (Homo sapiens, UniProt P19419 1-428).
T2 sequence: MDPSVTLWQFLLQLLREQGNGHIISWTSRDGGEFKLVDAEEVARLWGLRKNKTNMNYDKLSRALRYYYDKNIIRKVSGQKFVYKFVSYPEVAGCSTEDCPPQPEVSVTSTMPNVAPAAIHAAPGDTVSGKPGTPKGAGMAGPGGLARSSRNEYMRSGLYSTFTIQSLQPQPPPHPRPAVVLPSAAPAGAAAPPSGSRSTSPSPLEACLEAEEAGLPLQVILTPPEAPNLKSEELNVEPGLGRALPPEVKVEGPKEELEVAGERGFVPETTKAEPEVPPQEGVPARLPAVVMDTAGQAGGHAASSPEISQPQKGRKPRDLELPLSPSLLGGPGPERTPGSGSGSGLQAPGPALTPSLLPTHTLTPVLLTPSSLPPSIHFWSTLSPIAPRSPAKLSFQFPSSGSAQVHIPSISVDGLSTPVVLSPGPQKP
The method, boiled down:
as §1

The next assay has as its target T3, GABPA (Homo sapiens, UniProt Q06546 1-454).
T3 sequence: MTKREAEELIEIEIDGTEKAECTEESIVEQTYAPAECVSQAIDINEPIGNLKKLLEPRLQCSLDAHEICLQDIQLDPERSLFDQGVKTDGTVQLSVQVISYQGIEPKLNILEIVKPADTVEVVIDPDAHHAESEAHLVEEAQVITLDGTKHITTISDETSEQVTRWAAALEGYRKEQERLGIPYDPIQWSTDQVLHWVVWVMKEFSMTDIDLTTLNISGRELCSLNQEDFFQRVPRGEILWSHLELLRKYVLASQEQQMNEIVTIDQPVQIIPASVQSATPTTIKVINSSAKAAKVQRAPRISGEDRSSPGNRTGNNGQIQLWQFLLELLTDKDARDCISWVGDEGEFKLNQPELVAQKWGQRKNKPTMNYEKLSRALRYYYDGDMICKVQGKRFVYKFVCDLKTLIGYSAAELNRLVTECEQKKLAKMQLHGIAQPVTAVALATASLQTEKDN
In short, it runs like this:
as §1

The next assay concerns the target T4, ERG (Homo sapiens, UniProt P11308 1-479).
T4 sequence: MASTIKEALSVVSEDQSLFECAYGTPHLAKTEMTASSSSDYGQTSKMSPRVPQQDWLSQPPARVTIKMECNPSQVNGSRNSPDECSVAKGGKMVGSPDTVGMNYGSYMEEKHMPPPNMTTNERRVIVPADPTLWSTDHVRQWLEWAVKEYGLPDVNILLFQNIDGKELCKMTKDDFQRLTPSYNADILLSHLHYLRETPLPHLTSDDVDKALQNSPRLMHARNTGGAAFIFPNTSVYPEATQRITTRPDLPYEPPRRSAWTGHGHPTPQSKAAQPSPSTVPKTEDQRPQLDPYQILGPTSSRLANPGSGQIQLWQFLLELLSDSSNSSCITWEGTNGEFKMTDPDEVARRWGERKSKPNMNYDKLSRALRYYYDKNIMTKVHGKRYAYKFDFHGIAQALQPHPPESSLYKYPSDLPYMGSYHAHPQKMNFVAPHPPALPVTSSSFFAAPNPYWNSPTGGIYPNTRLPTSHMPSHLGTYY
The method, boiled down:
as §1

A further assay deals with ELF1 (Homo sapiens, UniProt P32519 1-619). The method, boiled down: as §1
The next assay has as its target T5, EHF (Homo sapiens, UniProt Q9NZC4 1-300).
T5 sequence: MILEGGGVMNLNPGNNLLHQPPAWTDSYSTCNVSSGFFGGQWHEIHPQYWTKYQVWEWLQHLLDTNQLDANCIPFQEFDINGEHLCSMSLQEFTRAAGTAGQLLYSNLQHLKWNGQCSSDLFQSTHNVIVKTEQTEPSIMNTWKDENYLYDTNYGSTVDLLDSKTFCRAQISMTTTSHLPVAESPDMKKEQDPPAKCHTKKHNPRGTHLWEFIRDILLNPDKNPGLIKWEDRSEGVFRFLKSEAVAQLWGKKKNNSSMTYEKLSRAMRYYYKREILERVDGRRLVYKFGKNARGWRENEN
In short, it runs like this:
as §1

In a further assay the target is SPI1 (Homo sapiens, UniProt P17947 1-270). The method, boiled down: as §1
The next assay has as its target SPIB (Homo sapiens, UniProt Q01892 1-262). In short, it runs like this: as §1
The target of the next assay is T6, ELK3 (Homo sapiens, UniProt P41970 1-407).
T6 sequence: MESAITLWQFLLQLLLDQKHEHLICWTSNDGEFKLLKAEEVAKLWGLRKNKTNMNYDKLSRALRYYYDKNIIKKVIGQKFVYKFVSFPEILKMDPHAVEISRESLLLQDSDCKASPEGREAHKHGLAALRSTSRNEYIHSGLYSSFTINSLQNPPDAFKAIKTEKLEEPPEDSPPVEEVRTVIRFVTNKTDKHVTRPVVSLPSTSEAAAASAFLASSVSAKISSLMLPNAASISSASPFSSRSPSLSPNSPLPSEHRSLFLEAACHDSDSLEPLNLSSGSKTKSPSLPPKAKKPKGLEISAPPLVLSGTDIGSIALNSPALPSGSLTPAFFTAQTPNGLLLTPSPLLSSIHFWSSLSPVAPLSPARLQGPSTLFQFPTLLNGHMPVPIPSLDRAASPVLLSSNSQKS
The method, boiled down:
as §1

Chain of SPIB (Q01892 whole entry): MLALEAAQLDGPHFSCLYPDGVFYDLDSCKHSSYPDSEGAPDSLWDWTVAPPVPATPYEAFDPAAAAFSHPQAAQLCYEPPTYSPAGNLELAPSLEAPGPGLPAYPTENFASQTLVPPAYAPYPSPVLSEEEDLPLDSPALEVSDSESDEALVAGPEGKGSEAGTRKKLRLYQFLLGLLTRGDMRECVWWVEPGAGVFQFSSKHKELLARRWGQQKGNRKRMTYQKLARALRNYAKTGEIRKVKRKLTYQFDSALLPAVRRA
Chain of ELF1 (P32519 whole entry): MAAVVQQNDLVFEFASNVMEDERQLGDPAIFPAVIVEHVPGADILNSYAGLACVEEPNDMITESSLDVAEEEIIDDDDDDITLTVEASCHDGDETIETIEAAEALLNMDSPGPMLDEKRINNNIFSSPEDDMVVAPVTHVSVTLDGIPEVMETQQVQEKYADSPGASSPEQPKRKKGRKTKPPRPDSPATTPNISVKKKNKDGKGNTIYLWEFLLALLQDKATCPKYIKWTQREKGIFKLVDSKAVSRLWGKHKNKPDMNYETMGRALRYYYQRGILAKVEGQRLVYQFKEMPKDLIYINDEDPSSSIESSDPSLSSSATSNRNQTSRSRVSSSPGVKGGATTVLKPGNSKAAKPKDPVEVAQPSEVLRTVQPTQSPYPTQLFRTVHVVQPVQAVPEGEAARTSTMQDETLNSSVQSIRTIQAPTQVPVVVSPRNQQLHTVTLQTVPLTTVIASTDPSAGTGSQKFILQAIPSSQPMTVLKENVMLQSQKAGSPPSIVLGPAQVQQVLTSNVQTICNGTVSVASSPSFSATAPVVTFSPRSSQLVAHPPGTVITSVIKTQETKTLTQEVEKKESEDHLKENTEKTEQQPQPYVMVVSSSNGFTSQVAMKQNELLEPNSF

On to AAGCTC, for which the binding signal was 1.22 fold enrichment (6-mer frequency, TF over GST control) with FLI1; 1.22 fold enrichment (6-mer frequency, TF over GST control) with ELK1; 1.25 fold enrichment (6-mer frequency, TF over GST control) with GABPA; 1.17 fold enrichment (6-mer frequency, TF over GST control) with ERG; 1.2 fold enrichment (6-mer frequency, TF over GST control) in the assay with ELF1; 1.15 fold enrichment (6-mer frequency, TF over GST control) with EHF. Moreover, the binding signal with SPI1 is 1.12 fold enrichment (6-mer frequency, TF over GST control); in the assay with SPIB, 1.11 fold enrichment (6-mer frequency, TF over GST control); with ELK3 it was 1.09 fold enrichment (6-mer frequency, TF over GST control).

In the case of GATGCC, the binding signal in the assay with FLI1 is 1.45 fold enrichment (6-mer frequency, TF over GST control); in the assay with ELK1, 1.36 fold enrichment (6-mer frequency, TF over GST control); with GABPA, 1.38 fold enrichment (6-mer frequency, TF over GST control); with ERG, 1.41 fold enrichment (6-mer frequency, TF over GST control); with ELF1, 1.32 fold enrichment (6-mer frequency, TF over GST control); with EHF it was 1.41 fold enrichment (6-mer frequency, TF over GST control). The binding signal with SPI1 was 1.35 fold enrichment (6-mer frequency, TF over GST control); in the assay with SPIB, 1.26 fold enrichment (6-mer frequency, TF over GST control); with ELK3, 1.38 fold enrichment (6-mer frequency, TF over GST control).

Regarding AACTTG, the binding signal with FLI1 was 1.26 fold enrichment (6-mer frequency, TF over GST control); in the assay with ELK1 it was 1.2 fold enrichment (6-mer frequency, TF over GST control); with GABPA, 1.18 fold enrichment (6-mer frequency, TF over GST control); with ERG it was 1.11 fold enrichment (6-mer frequency, TF over GST control); with ELF1, 1.21 fold enrichment (6-mer frequency, TF over GST control); with EHF, 1.14 fold enrichment (6-mer frequency, TF over GST control). Also, the binding signal with SPI1 was 1.15 fold enrichment (6-mer frequency, TF over GST control); in the assay with SPIB, 1.19 fold enrichment (6-mer frequency, TF over GST control); with ELK3, 1.08 fold enrichment (6-mer frequency, TF over GST control).

Turning to TACATC, the binding signal in the assay with FLI1 is 1.63 fold enrichment (6-mer frequency, TF over GST control); with ELK1 it was 1.67 fold enrichment (6-mer frequency, TF over GST control); in the assay with GABPA it was 1.51 fold enrichment (6-mer frequency, TF over GST control); with ERG, 1.65 fold enrichment (6-mer frequency, TF over GST control); with ELF1, 1.53 fold enrichment (6-mer frequency, TF over GST control); in the assay with EHF it was 1.6 fold enrichment (6-mer frequency, TF over GST control). The binding signal with SPI1 was 1.57 fold enrichment (6-mer frequency, TF over GST control); with SPIB, 1.65 fold enrichment (6-mer frequency, TF over GST control); with ELK3 it was 1.74 fold enrichment (6-mer frequency, TF over GST control).

Consider CCTCAT, for which the binding signal with FLI1 was 1.35 fold enrichment (6-mer frequency, TF over GST control); with ELK1, 1.3 fold enrichment (6-mer frequency, TF over GST control); with GABPA, 1.34 fold enrichment (6-mer frequency, TF over GST control); with ERG, 1.34 fold enrichment (6-mer frequency, TF over GST control); with ELF1, 1.35 fold enrichment (6-mer frequency, TF over GST control); with EHF, 1.39 fold enrichment (6-mer frequency, TF over GST control). Moreover, the binding signal with SPI1 is 1.67 fold enrichment (6-mer frequency, TF over GST control); with SPIB, 1.33 fold enrichment (6-mer frequency, TF over GST control); in the assay with ELK3, 1.23 fold enrichment (6-mer frequency, TF over GST control).

For the sequence ATAGCA, the binding signal with FLI1 is 1.17 fold enrichment (6-mer frequency, TF over GST control); with ELK1, 1.14 fold enrichment (6-mer frequency, TF over GST control); in the assay with GABPA it was 1.19 fold enrichment (6-mer frequency, TF over GST control); with ERG, 1.19 fold enrichment (6-mer frequency, TF over GST control); with ELF1 it was 1.14 fold enrichment (6-mer frequency, TF over GST control); in the assay with EHF, 1.13 fold enrichment (6-mer frequency, TF over GST control). For the same sequence, the binding signal was 1.11 fold enrichment (6-mer frequency, TF over GST control) with SPI1; 1.18 fold enrichment (6-mer frequency, TF over GST control) with SPIB; 1.15 fold enrichment (6-mer frequency, TF over GST control) with ELK3.

With CTCAAA, the binding signal is 1.2 fold enrichment (6-mer frequency, TF over GST control) in the assay with FLI1; 1.14 fold enrichment (6-mer frequency, TF over GST control) with ELK1; 1.16 fold enrichment (6-mer frequency, TF over GST control) with GABPA; 1.13 fold enrichment (6-mer frequency, TF over GST control) in the assay with ERG; 1.25 fold enrichment (6-mer frequency, TF over GST control) in the assay with ELF1; 1.11 fold enrichment (6-mer frequency, TF over GST control) with EHF. For the same sequence, the binding signal with SPI1 was 1.29 fold enrichment (6-mer frequency, TF over GST control); in the assay with SPIB, 1.23 fold enrichment (6-mer frequency, TF over GST control); with ELK3 it was 1.15 fold enrichment (6-mer frequency, TF over GST control).

For AAAGAT, the binding signal with FLI1 is 1.18 fold enrichment (6-mer frequency, TF over GST control); in the assay with ELK1, 1.21 fold enrichment (6-mer frequency, TF over GST control); with GABPA, 1.21 fold enrichment (6-mer frequency, TF over GST control); with ERG, 1.21 fold enrichment (6-mer frequency, TF over GST control); with ELF1 it was 1.26 fold enrichment (6-mer frequency, TF over GST control); in the assay with EHF, 1.18 fold enrichment (6-mer frequency, TF over GST control). Moreover, the binding signal in the assay with SPI1 is 1.23 fold enrichment (6-mer frequency, TF over GST control); with SPIB, 1.3 fold enrichment (6-mer frequency, TF over GST control); with ELK3 it was 1.13 fold enrichment (6-mer frequency, TF over GST control).
